Our source for the outcome and AC50 values is PubChem BioAssay (EPA / NIEHS).

Holding throughout (settings): actives raise or lower the signal
The nature of experiment [1]: CEETOX_H295R_11DCORT: CeeTox H295R High-throughput Steroidogenesis Assay for 11-Deoxycortisol (11DCORT) (AID 2283432).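 On AC50: human adrenal H295R cells prestimulated with 10 µM forskolin for 48 h; 11-deoxycortisol secreted into the medium measured by LC-MS/MS.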 In a few lines: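 Adrenal carcinoma line H295R, run per OECD 456 with minor changes, was forskolin-stimulated (10 uM, 48 h) before a 48 h chemical exposure at 0.1% DMSO. Secreted 11-deoxycortisol was quantified by HPLC-MS/MS.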
Experiment [2] can be described thus: CEETOX_H295R_OHPREG: CeeTox H295R High-throughput Steroidogenesis Assay for OH-Pregnenolone (OHPREG) (AID 2283434). In outline: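 Readout: HPLC-MS/MS of 17alpha-hydroxypregnenolone in medium after 48 h chemical exposure of H295R cells pretreated with forskolin. Values fitted bidirectionally relative to DMSO; chemicals reducing viability to 20–70% were retested after 10-fold dilution.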

A short description of experiment [3]: CEETOX_H295R_OHPROG: CeeTox H295R High-throughput Steroidogenesis Assay for OH-Progesterone (OHPROG) (AID 2283435).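 On AC50: 17alpha-hydroxyprogesterone secreted into medium measured by HPLC-MS/MS.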 In a few lines: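 Steps: seed H295R cells and adhere overnight; stimulate with 10 uM forskolin for 48 h; replace with chemical-containing medium (0.1% DMSO) for 48 h; extract medium with MTBE; quantify 17alpha-hydroxyprogesterone by reverse-phase C18 HPLC-MS/MS against a 7-point curve.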

Experiment [4] can be described thus: CEETOX_H295R_CORTIC: CeeTox H295R High-throughput Steroidogenesis Assay for Corticosterone (CORTIC) (AID 2283437).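 Further: corticosterone secreted into medium quantified by mass spectrometry.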 In a few lines:
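Steps: seed H295R, adhere overnight; 10 uM forskolin 48 h; replace with chemical (0.1% DMSO) 48 h; extract medium with MTBE; quantify corticosterone by HPLC-MS/MS; score bidirectionally vs DMSO.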

The nature of experiment [5]: CEETOX_H295R_CORTISOL: CeeTox H295R High-throughput Steroidogenesis Assay for Cortisol (AID 2283438). In a few lines: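 Cortisol synthesis by H295R cells is measured 48 h after chemical dosing, following a 48 h stimulation with 10 uM forskolin. Hormone is extracted and quantified by HPLC-MS/MS, and activity is fitted bidirectionally against the DMSO control.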
Experiment [6] can be described thus: CEETOX_H295R_DOC: CeeTox H295R High-throughput Steroidogenesis Assay for DOC (AID 2283439). In a few lines: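 Steps: seed H295R, adhere overnight; 10 uM forskolin 48 h; replace with chemical medium (0.1% DMSO) 48 h; collect medium, MTBE extraction, HPLC-MS/MS for DOC. Viability then checked by MTT; cytotoxic chemicals diluted until viability ≥70%.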
Experiment [7] is described as follows: CEETOX_H295R_PROG: CeeTox H295R High-throughput Steroidogenesis Assay for Progesterone (PROG) (AID 2283442).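 On AC50: human H295R adrenal cells primed with 10 µM forskolin before dosing.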 In outline:
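Steps: seed H295R cells and let them adhere overnight; prime 48 h with 10 uM forskolin; dose with compound in DMSO at 0.1% final for 48 h; extract medium steroids with MTBE; measure progesterone by LC-MS/MS. MTT viability was run in the same wells.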

Experiment [8] can be described thus: CEETOX_H295R_ANDR: CeeTox H295R High-throughput Steroidogenesis Assay for Androstenedione (ANDR) (AID 2283436).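 Further: human H295R adrenal cells exposed for 48 h with androstenedione measured in medium.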 In a few lines:
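Steroidogenesis in H295R adrenal cells after 48 h dosing; androstenedione quantified by LC-MS/MS, with DMSO as negative control and baseline for bidirectional curve fitting.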

Experiment [9] in a line: CEETOX_H295R_ESTRADIOL: CeeTox H295R High-throughput Steroidogenesis Assay for Estradiol (AID 2283440).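 Further: estradiol secreted into medium quantified by LC-MS/MS after dansyl derivatisation.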 In outline:
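Estradiol secreted into the medium was measured by tandem mass spectrometry after liquid-liquid extraction and dansylation. Human H295R cells had been forskolin-primed (10 uM, 48 h) before a 48 h chemical exposure with 0.1% DMSO.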

A short description of experiment [10]: CEETOX_H295R_ESTRONE: CeeTox H295R High-throughput Steroidogenesis Assay for Estrone (AID 2283441).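 On AC50: human adrenal H295R cells prestimulated with forskolin for two days.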 In outline: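 Estrone secreted into medium quantified by LC-MS/MS after dansyl chloride derivatization, following 48 h chemical exposure (0.1% DMSO final) of forskolin-prestimulated (10 uM, 48 h) H295R cells; gain or loss fitted against DMSO; MTT viability in same wells.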

Structures are written as SMILES. The source made the active and inactive calls. How the source made its calls: active means hit-call score of the fitted dose curve at least 0.9, where 1 is the maximum; inactive means score below 0.9.

Regarding `OCCC(O)CO` (centres undefined), the result in experiment [1], in experiment [2], in [3], in experiment [4], in [5] and in experiment [6] was inactive. Further, in experiment [7], the outcome was inactive.

Regarding `CCCCCCCCCc1ccc(OCCO)cc1`, the compound was classed as inactive in [1], in experiment [2], in [3], in experiment [8], in [4] and in experiment [5]. Also, the outcome in [6], in experiment [9], in experiment [10] and in [7] was inactive.

As to `O=C(c1ccccc1)c1ccc(Cl)cc1`, the compound was called inactive in experiment [1], in [2], in experiment [8], in experiment [4], in experiment [5] and in [6]. The result in experiment [7] was inactive. Further, the half-maximal activity concentration (AC50) in experiment [3] was 37.9 µM (active).

`CCCCCCCCCCCCC[N+](C)(C)Cc1ccccc1`: the AC50 in experiment [1] was 0.287 µM (active); in experiment [2], 0.59 µM (active); in experiment [3] it was 0.509 µM (active); in experiment [8], 0.307 µM (active); in [6], 0.337 µM (active); in [7], 0.159 µM (active). Also, the compound was classed as inactive in experiment [4], in [5], in experiment [9] and in experiment [10].

As for `CCn1c2ccccc2c2ccccc21`, the AC50 in experiment [1], in experiment [3] and in experiment [8] was 50 µM (active) each time. Further, the result in experiment [2], in experiment [4], in experiment [5], in experiment [6] and in experiment [7] was inactive.

Regarding `Cc1cccc(C)n1`, the result in [1], in experiment [2], in [3], in [8], in experiment [4] and in [5] was inactive. Further, the result in experiment [6], in [9], in experiment [10] and in experiment [7] was inactive.

Take `CSc1ccc(O)cc1C`: the compound was classed as inactive in experiment [1], in experiment [2], in experiment [3], in experiment [5], in experiment [6] and in experiment [7]. Moreover, the AC50 in experiment [8] was 78 µM (active); in experiment [4], 37.6 µM (active); in experiment [9], 28.2 µM (active); in experiment [10] it was 26.7 µM (active).

As for `Cc1cc(O)c(C(C)(C)C)cc1C(C)(C)C`, the call in [1], in experiment [2], in [3], in experiment [8], in experiment [4] and in [5] was inactive. The outcome in experiment [6], in experiment [9] and in experiment [10] was inactive. Further, in experiment [7], the AC50 is 2.64 µM (active).

`N#Cc1ccccc1O`: the result in experiment [1], in experiment [2], in experiment [4], in experiment [5] and in experiment [7] was inactive. The AC50 in [3] is 30.1 µM (active); in experiment [6] it was 77.7 µM (active).

In the case of `O=c1[nH]cccc1O`, the AC50 in experiment [1] was 8.85 µM (active); in experiment [2] it was 6.71 µM (active); in experiment [3] it was 8.78 µM (active); in [6], 5.07 µM (active). Also, the call in [4], in experiment [5], in [9], in experiment [10] and in experiment [7] was inactive.

`CN1CN(C)CN(C)C1`: the compound was classed as inactive in [1], in [2], in experiment [3], in experiment [4], in experiment [5] and in [6]. Moreover, the compound was classed as inactive in [9], in [10] and in [7].

Turning to `O=C1C=CC(=O)N1c1ccccc1`, the outcome in experiment [1], in experiment [2], in experiment [3], in experiment [8], in experiment [4] and in experiment [5] was inactive. For the same compound, the call in experiment [6], in [9], in [10] and in [7] was inactive.

In the case of `O=C1c2ccccc2C(=O)c2c(Cl)cccc21`, the result in [1], in [2], in experiment [3], in experiment [8], in experiment [4] and in experiment [5] was inactive. In addition, the compound was classed as inactive in [6], in experiment [9], in [10] and in experiment [7].

As for `Oc1ccc2c(c1)CCC2`, the outcome in [1], in experiment [8], in experiment [4], in experiment [5], in [6] and in experiment [10] was inactive. For the same compound, the AC50 in [9] was 39.1 µM (active).

Consider `CCN(CC)c1ccc(N=Nc2ccccc2)cc1`, for which, in experiment [1], the AC50 was 10 µM (active). The outcome in experiment [2], in experiment [3], in [8], in experiment [4], in experiment [5] and in [6] was inactive. Also, the call in experiment [9], in [10] and in experiment [7] was inactive.

Consider `Nc1cccnc1N`, for which the outcome in experiment [1], in experiment [2], in [3], in experiment [4], in experiment [5] and in experiment [6] was inactive. The outcome in experiment [7] was inactive.

As to `C[C@]12CC[C@H]3C(=CCc4cc(O)ccc43)[C@@H]1CCC2=O`, the AC50 is 17.8 µM (active) in experiment [1]; 3.5 µM (active) in experiment [2]; 2.87 µM (active) in experiment [3]; 8.03 µM (active) in [8]; 13.7 µM (active) in experiment [5]; 0.811 µM (active) in experiment [6]. Moreover, in [7], the AC50 is 0.502 µM (active). In addition, the compound was classed as inactive in experiment [4].

On to `CCCCC(CC)COC(=O)c1ccc(N(C)C)cc1` (centres undefined), for which the outcome in [1], in experiment [4], in experiment [5], in experiment [9] and in experiment [10] was inactive. Further, the AC50 in [2] was 6.35 µM (active); in experiment [3] it was 6.74 µM (active); in experiment [6], 6.74 µM (active); in experiment [7], 6.01 µM (active).

Take `CCOCOCC`: the result in [1], in [2], in experiment [3], in experiment [8], in [4] and in experiment [5] was inactive. The call in [6], in [9], in experiment [10] and in experiment [7] was inactive.

`CC1CCCCC1`: the result in [1], in experiment [2], in [3], in experiment [8], in [4] and in [5] was inactive. For the same compound, the compound was classed as inactive in experiment [6], in [9], in experiment [10] and in [7].

Regarding `CCN(CC)c1ccc(C=O)cc1`, the result in experiment [1], in experiment [2], in [3], in experiment [8], in experiment [4] and in [5] was inactive. The result in experiment [9], in [10] and in [7] was inactive. Besides, the concentration at half-maximal activity (AC50) in [6] is 59.2 µM (active).
